# From PubChem BioAssay (NCATS)
# Records with an inconclusive call do not appear. Where a call stands in place of a potency, no number is given. Active and inactive are the calls of the source. Unless noted, calls come from the whole dose curve; as a rule, active = well fitted cell-killing curve with a large enough effect; inconclusive = small, poorly fitted or top-dose-only effect; inactive = flat fitted curve, though single readings scatter.
# How the values were obtained:
# [1] = Cell Viability - LYMP2-025 (AID 976); note: series mostly up to about 92 µM
# Outline: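 Acute cytotoxicity is scored as a concentration-dependent fall in intracellular ATP, measured by luciferase luminescence, in human lymphoblastoid LYMP2-025 cells exposed to compound for 24 hours at 37 C. AC50 values come from standard Hill fits.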
# [2] = Cell Viability - LYMP2-006 (AID 978); note: series mostly up to about 92 µM; nearly all actives have a fitted effect of over 60% in size
# Outline: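 In this cytotoxicity screen, the human lymphoblastoid line grew in complete medium with test compounds for 24 hr at 37 C. Cellular ATP served as the viability signal.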
# [3] = Cell Viability - LYMP2-007 (AID 979);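 note: cells exposed to compound for 24 h before reading; nearly all actives have a fitted effect of over 60% in size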
# Outline: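 Cells are seeded at 2500 per well and rested 5 hr. Compounds are then added over a concentration series for 24 hr at 37 C. CellTiter-Glo is added for 30 min at room temperature before luminescence reading.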
# [4] = Cell Viability - LYMP2-008 (AID 980); note: nearly all actives have a fitted effect of over 60% in size
# Outline: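 Cells seeded at 2500/well and rested 5 hr at 37 C; compounds added over a concentration range and incubated 24 hr at 37 C; CellTiter-Glo added, 30 min at room temperature; luminescence read and AC50 fitted with Hill model.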
# [5] = Cell Viability - LYMP2-010 (AID 981); note: nearly all actives have a fitted effect of over 55% in size
# Outline: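 Steps: seed 2500 LYMP2-010 cells per well; incubate 5 hr at 37 C; add compound; incubate 24 hr at 37 C; add CellTiter-Glo, wait 30 min at room temperature; read luminescence. Concentration-response fitted to Hill equation for AC50.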
# [6] = Cell Viability - LYMP2-012 (AID 982);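 note: cellular ATP by luciferase luminescence where a drop means cytotoxicity; cells exposed to compound for one day before reading; nearly all actives have a fitted effect of over 55% in size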
# [7] = Cell Viability - LYMP2-014 (AID 983); note: series mostly up to about 92 µM; nearly all actives have a fitted effect of over 50% in size
# Outline: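 Cells are plated at 2500/well and left 5 hr at 37 C. Compounds are added across a concentration range and incubated 24 hr at 37 C in complete medium. CellTiter-Glo is added, and luminescence is read after 30 min at room temperature.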
# [8] = Cell Viability - LYMP2-016 (AID 984); note: nearly all actives have a fitted effect of over 55% in size
# Outline: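 Concentration-dependent ATP depletion measured in LYMP2-016 lymphoblastoid cells, 24 h, 37 C; luciferase-based luminescent detection; Hill-equation AC50.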
# [9] = Cell Viability - LYMP2-018 (AID 985);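 note: compound exposure lasted 24 hr at 37 °C; nearly all actives have a fitted effect of over 50% in size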
# Outline: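 Seed 2500 lymphoblastoid cells per well, incubate 5 hr at 37 C, add compound and incubate 24 hr at 37 C, add CellTiter-Glo, wait 30 min at room temperature, then read luminescence.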
# [10] = Cell Viability - LYMP2-020 (AID 986); note: series mostly up to about 92 µM; nearly all actives have a fitted effect of over 55% in size
# Outline: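 Seed 2500 cells per well and incubate 5 hr at 37 C. Add compounds at a concentration series and incubate 24 hr at 37 C. Add CellTiter-Glo, wait 30 min at RT, read luminescence, and fit a Hill curve for AC50.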
# [11] = Cell Viability - LYMP2-022 (AID 987); note: nearly all actives have a fitted effect of over 55% in size
# Outline: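 Cells were seeded at 2500 per well, rested 5 hr at 37 C, and treated with titrated compounds for 24 hr at 37 C. Cellular ATP was then quantified by luciferase luminescence, and AC50 values were derived from Hill-modelled concentration-response curves.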
# [12] = Cell Viability - LYMP2-024 (AID 988); note: nearly all actives have a fitted effect of over 60% in size
# Outline: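 qHTS cytotoxicity, human lymphoblastoid line, complete medium; 24 h cpd treatment, 37 C; CellTiter-Glo ATP luminescence readout; tetraoctylammonium bromide positive control; AC50 via Hill fit.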
# [13] = Cell Viability - LYMP2-026 (AID 989); note: nearly all actives have a fitted effect of over 50% in size
# Outline: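 Cells are seeded at 2500 per well and held 5 hr at 37 C. Compounds are added in concentration series for 24 hr, then CellTiter-Glo reagent is applied and luminescence read.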
# [14] = Cell Viability - LYMP1-002 - Assay at 24 hr (AID 993)
# Outline: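 Acute toxicity is measured as concentration-dependent loss of cellular ATP in a human lymphoblastoid line (Coriell LYMP1-002) after 24 h treatment in complete medium. ATP is quantified by luciferase luminescence and AC50 derived by Hill modelling.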
# [15] = Cell Viability - LYMP1-002 - Assay at 40 hr (AID 994); note: nearly all actives have a fitted effect of over 60% in size
# Outline: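 Cells are plated at 2500 per well and rested 5 hr at 37 C. Compounds are added and incubated 40 hr at 37 C. CellTiter-Glo reagent is added for 30 min at room temperature before luminescence is read.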
# [16] = qHTS Assay for Identification of Small Molecule Inducers of Hypoxia Response (AID 2120; active = well fitted curve in the direction sought with a large enough effect in the signal ratio, with a control signal flat, not every such curve was filed as active; the % refers to the signal ratio)
# Outline: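 Cell-based qHTS for reporter induction: hypoxia response element controlled beta-lactamase in ME-180 cells. Compounds incubated 17 h at 37 degrees C; activity from blue/green (460/530 nm) ratio, inducers ranked by AC50.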
# [17] = target: Estrogen receptor (Homo sapiens) (UniProt P03372); assay: qHTS assay for small molecule antagonists of estrogen receptor alpha signaling (AID 588513; active = well fitted curve in the direction sought with a large enough effect in the signal ratio, with a control signal flat, not every such curve was filed as active; the % refers to the signal ratio)
# Outline: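 Antagonist-mode qHTS in ER-alpha-UAS-bla HEK 293 cells: compound titration, 0.5nM estradiol for 18 h, CCF4 fluorescence, Hill-derived IC50.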
# [18] = target: Estrogen receptor (Homo sapiens) (UniProt P03372); assay: qHTS assay for small molecule agonists of estrogen receptor alpha signaling (AID 588514; calls by dose curve; note: nearly all actives have a fitted effect of over 70% in size; note: potency is the fitted concentration of half-maximal effect)
# Outline: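 Efficacy is expressed against 20 nM 17-beta-estradiol (100%) and DMSO basal (0%); EC50 from Hill equation. Assay: beta-lactamase reporter in ER-alpha-UAS-bla HEK 293 cells, 18 h compound incubation, CCF4 detection.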
# [19] = Cell Viability - LYMP2-002 (AID 977);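 note: series mostly up to about 92 µM; compound exposure lasted 24 h at 37 °C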
# Outline: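 In this qHTS viability screen, 2500 human lymphoblastoid cells per well receive compound for 24 hr at 37 C, and luciferase-based ATP luminescence gives the viability signal. Tetraoctylammonium bromide serves as positive control.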
# Sequence of Estrogen receptor (Homo sapiens) (P03372 whole entry, looked up): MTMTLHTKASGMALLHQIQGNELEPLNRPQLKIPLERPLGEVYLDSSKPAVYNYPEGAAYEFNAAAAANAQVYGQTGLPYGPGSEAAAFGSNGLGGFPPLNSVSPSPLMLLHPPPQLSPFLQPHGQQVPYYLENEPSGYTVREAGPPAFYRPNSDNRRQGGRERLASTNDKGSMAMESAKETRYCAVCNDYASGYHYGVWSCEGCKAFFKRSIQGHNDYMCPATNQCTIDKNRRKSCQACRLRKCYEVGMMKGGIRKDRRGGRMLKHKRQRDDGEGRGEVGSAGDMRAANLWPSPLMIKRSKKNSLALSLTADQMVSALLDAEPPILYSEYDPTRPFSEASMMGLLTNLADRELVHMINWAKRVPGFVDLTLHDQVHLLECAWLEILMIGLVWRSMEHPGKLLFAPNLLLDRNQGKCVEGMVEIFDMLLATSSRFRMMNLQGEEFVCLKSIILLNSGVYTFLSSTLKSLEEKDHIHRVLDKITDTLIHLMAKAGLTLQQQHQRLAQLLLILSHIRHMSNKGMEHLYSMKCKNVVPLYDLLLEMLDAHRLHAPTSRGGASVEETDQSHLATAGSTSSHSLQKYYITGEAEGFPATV
SMILES,Potency [1],Potency [2],Potency [3],Potency [4],Potency [5],Potency [6],Potency [7],Potency [8],Potency [9],Potency [10],Potency [11],Potency [12],outcome [13],Potency [14],Potency [15],outcome [16],outcome [17],Potency [18],Potency [19]
C/C=C1\CC2C=CC1C2 (stereo unspecified),inactive,inactive,inactive,inactive,inactive,inactive,inactive,inactive,inactive,inactive,inactive,inactive,inactive,inactive,inactive,inactive,inactive,inactive,
COC(=O)CC#N,inactive,inactive,inactive,inactive,inactive,inactive,inactive,inactive,inactive,inactive,inactive,inactive,inactive,inactive,inactive,inactive,inactive,inactive,
C(=C/c1ccccc1)/c1ccccc1,inactive,inactive,inactive,inactive,inactive,inactive,inactive,inactive,inactive,inactive,inactive,inactive,,inactive,inactive,inactive,inactive,inactive,
CC(=O)OCc1ccco1,inactive,inactive,inactive,inactive,inactive,,inactive,inactive,inactive,inactive,inactive,inactive,inactive,inactive,inactive,inactive,inactive,inactive,
O=Cc1ccc(CO)o1,,inactive,inactive,inactive,inactive,inactive,inactive,inactive,inactive,inactive,inactive,inactive,inactive,,inactive,inactive,inactive,,inactive
C=C(C)C(N)=O,inactive,inactive,inactive,inactive,inactive,inactive,inactive,inactive,inactive,inactive,inactive,inactive,inactive,inactive,inactive,inactive,inactive,,inactive
CN(C)CCCCl,,inactive,inactive,inactive,inactive,inactive,inactive,inactive,inactive,inactive,inactive,inactive,inactive,inactive,inactive,inactive,inactive,inactive,inactive
CCc1ccccc1,,inactive,inactive,inactive,inactive,inactive,inactive,inactive,inactive,inactive,inactive,inactive,inactive,inactive,inactive,inactive,inactive,inactive,inactive
NC(=O)/N=N/C(N)=O,inactive,inactive,inactive,inactive,,inactive,inactive,inactive,inactive,inactive,inactive,,inactive,inactive,inactive,inactive,inactive,inactive,
O=C(O[C@@H](C(=O)O)[C@@H](OC(=O)c1ccccc1)C(=O)O)c1ccccc1,,inactive,inactive,inactive,inactive,inactive,inactive,inactive,,inactive,inactive,inactive,inactive,inactive,inactive,inactive,inactive,inactive,inactive
Cc1ccc2ccccc2c1[N+](=O)[O-],,inactive,inactive,inactive,inactive,inactive,inactive,inactive,inactive,inactive,inactive,inactive,inactive,inactive,inactive,inactive,inactive,inactive,inactive
Cc1ccc(CO)cc1,,inactive,inactive,inactive,inactive,inactive,inactive,inactive,inactive,inactive,inactive,inactive,inactive,inactive,inactive,inactive,inactive,inactive,inactive
CCCCCCO,,inactive,inactive,inactive,inactive,,inactive,inactive,inactive,inactive,inactive,inactive,inactive,,inactive,inactive,inactive,inactive,inactive
Cc1ccc2ncccc2c1,,inactive,inactive,inactive,inactive,,inactive,inactive,,inactive,inactive,inactive,,inactive,inactive,inactive,inactive,inactive,inactive
CCOC(C)(C)C,inactive,inactive,inactive,inactive,inactive,inactive,inactive,inactive,inactive,inactive,inactive,inactive,inactive,inactive,inactive,inactive,inactive,,inactive
CC(C)N=C=NC(C)C,,inactive,inactive,inactive,inactive,inactive,inactive,inactive,inactive,inactive,inactive,inactive,inactive,inactive,inactive,inactive,inactive,inactive,inactive
Nc1cccc2c(=O)[nH][nH]c(=O)c12,,inactive,inactive,inactive,inactive,inactive,inactive,inactive,inactive,inactive,inactive,inactive,inactive,inactive,inactive,inactive,inactive,inactive,
C=C(C)OC(C)=O,,inactive,inactive,inactive,inactive,inactive,inactive,inactive,inactive,inactive,inactive,inactive,inactive,inactive,inactive,inactive,inactive,inactive,inactive

SMILES,Potency [1],Potency [2],Potency [3],Potency [4],Potency [5],Potency [6],Potency [7],Potency [8],Potency [9],Potency [10],Potency [11],Potency [12],outcome [13],Potency [14],Potency [15],outcome [16],outcome [17],Potency [18],Potency [19]
C=C(C)C(=O)OCCCCCC,,inactive,inactive,inactive,inactive,inactive,inactive,inactive,inactive,inactive,inactive,inactive,inactive,inactive,inactive,inactive,inactive,inactive,inactive
Cc1cc(C(=O)O)ccc1[N+](=O)[O-],inactive,inactive,inactive,inactive,inactive,,inactive,inactive,inactive,inactive,inactive,inactive,inactive,,inactive,inactive,inactive,,inactive
C=Cc1ccc(C=C)cc1,inactive,inactive,inactive,inactive,inactive,inactive,inactive,inactive,,inactive,inactive,inactive,inactive,inactive,inactive,inactive,,inactive,
Cc1cccc2sc(N)nc12,inactive,inactive,inactive,inactive,inactive,,inactive,inactive,,inactive,inactive,inactive,inactive,inactive,inactive,inactive,inactive,,inactive
CCOc1ccccc1N,,inactive,inactive,inactive,inactive,inactive,inactive,inactive,inactive,inactive,inactive,inactive,inactive,,inactive,inactive,inactive,inactive,inactive
C=CCCCCCC,,inactive,inactive,inactive,inactive,inactive,inactive,inactive,inactive,inactive,inactive,inactive,,inactive,inactive,inactive,inactive,12.6 µM (active),inactive
CCN(CC)c1cccc(O)c1,inactive,inactive,inactive,inactive,inactive,inactive,inactive,inactive,inactive,inactive,inactive,inactive,inactive,inactive,inactive,inactive,inactive,,
O=Cc1c(Cl)cccc1Cl,,inactive,inactive,inactive,inactive,inactive,inactive,inactive,,inactive,inactive,inactive,inactive,inactive,inactive,inactive,inactive,inactive,inactive
CCCCCO,,inactive,inactive,inactive,inactive,inactive,inactive,inactive,inactive,inactive,inactive,inactive,inactive,inactive,inactive,inactive,inactive,inactive,inactive
CC(=O)Nc1ccc(C)cc1,,inactive,inactive,inactive,inactive,,inactive,inactive,inactive,inactive,inactive,inactive,inactive,inactive,inactive,inactive,inactive,inactive,inactive
Cc1ccc2nc(-c3ccc(N)cc3)sc2c1S(=O)(=O)O,,inactive,inactive,inactive,inactive,inactive,inactive,inactive,inactive,inactive,inactive,inactive,inactive,inactive,inactive,inactive,inactive,,inactive
Cc1ccc2oc(=O)ccc2c1,inactive,inactive,inactive,inactive,,inactive,inactive,inactive,inactive,inactive,inactive,inactive,inactive,inactive,inactive,inactive,inactive,inactive,
O=[N+]([O-])c1ccc(CCO)cc1,inactive,,inactive,,,,,,,,,,,inactive,inactive,inactive,inactive,inactive,
O=C(O)c1ccccc1C(=O)O,inactive,inactive,inactive,inactive,inactive,inactive,inactive,inactive,inactive,inactive,inactive,inactive,inactive,inactive,inactive,inactive,,inactive,inactive
Cc1cccc([N+](=O)[O-])c1C(=O)O,,inactive,inactive,inactive,inactive,inactive,inactive,inactive,inactive,inactive,inactive,inactive,,inactive,inactive,inactive,inactive,inactive,inactive
Cc1ccc(C#N)cc1,,inactive,inactive,inactive,inactive,inactive,inactive,inactive,,inactive,inactive,inactive,inactive,inactive,inactive,inactive,inactive,inactive,inactive
C=CCCCC,inactive,inactive,inactive,inactive,inactive,inactive,inactive,inactive,inactive,inactive,inactive,inactive,,inactive,inactive,inactive,inactive,inactive,
C[C@@H]1CC2(OC[C@]3(C)O[C@H]23)O[C@H]2C[C@@]3(C)[C@@H]4CC[C@H]5C(C)(C)C(O[C@@H]6OC[C@@H](O)[C@H](O)[C@H]6O)CC[C@@]56C[C@@]46CC[C@]3(C)[C@@H]12 (stereo partly specified),inactive,inactive,inactive,inactive,,inactive,inactive,inactive,inactive,,inactive,inactive,inactive,inactive,inactive,inactive,,inactive,inactive
